Common to all, as to assay: DAPPL (digital affinity profiling via proximity ligation, sequencing); 10 mM Tris-HCl pH 7.5, 50 mM NaCl, 1 mM DTT, 4% glycerol, room temperature, 30 min; GST-TFs on glutathione beads, 16-mer random dsDNA library, 0.1% formaldehyde crosslink after washing; high values mean tight binding
Holding throughout (details): protein: recombinant; tags: N-terminal GST; dsDNA, one strand shown

One test deals with T1, ERF (Homo sapiens, UniProt P50548 1-548).
T1 sequence: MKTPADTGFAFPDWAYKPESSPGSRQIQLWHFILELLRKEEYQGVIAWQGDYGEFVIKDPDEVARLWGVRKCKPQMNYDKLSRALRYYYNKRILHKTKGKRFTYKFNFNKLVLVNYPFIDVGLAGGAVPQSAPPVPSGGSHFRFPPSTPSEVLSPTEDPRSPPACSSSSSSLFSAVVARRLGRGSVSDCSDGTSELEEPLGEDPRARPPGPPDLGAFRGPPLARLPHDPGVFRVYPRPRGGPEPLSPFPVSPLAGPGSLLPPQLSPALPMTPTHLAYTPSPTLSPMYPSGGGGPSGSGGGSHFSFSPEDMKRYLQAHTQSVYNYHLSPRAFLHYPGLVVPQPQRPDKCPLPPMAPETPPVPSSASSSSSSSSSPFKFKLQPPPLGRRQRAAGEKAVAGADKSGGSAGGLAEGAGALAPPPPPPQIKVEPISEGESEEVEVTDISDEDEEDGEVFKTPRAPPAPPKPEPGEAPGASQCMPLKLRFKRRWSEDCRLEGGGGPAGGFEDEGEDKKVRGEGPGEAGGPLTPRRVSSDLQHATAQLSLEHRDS
The essentials:
(§1)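 Human transcription factors carrying a GST fusion were produced in yeast, bound to glutathione beads, tagged with DNA barcodes and pooled together with a tag-only sample. Each pool was held with 200 nmole of a random double-stranded 16-mer DNA library in Tris/NaCl/DTT/glycerol buffer for 30 min at room temperature, then washed, crosslinked in 0.1% formaldehyde, proximity-ligated with BsaI/T4 ligase (1 h, 37 °C), PCR-amplified and sequenced on an Illumina NextSeq500. Binding signal is the read frequency of each hexamer for a given factor divided by its frequency in the tag-only sample.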

The next test addresses T2, ETV3L (Homo sapiens, UniProt Q6ZN32 1-361).
T2 sequence: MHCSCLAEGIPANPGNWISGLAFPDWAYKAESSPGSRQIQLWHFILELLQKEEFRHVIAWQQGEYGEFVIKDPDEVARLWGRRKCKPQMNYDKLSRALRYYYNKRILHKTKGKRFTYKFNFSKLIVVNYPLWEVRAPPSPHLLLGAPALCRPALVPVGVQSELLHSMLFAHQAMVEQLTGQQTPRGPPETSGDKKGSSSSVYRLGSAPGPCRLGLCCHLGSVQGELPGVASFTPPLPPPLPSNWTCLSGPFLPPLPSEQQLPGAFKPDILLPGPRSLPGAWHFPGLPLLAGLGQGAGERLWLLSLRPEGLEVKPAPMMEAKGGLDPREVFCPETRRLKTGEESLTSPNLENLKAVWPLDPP
The essentials: as §1

A further test addresses T3, ETS2 (Homo sapiens, UniProt P15036 1-469).
T3 sequence: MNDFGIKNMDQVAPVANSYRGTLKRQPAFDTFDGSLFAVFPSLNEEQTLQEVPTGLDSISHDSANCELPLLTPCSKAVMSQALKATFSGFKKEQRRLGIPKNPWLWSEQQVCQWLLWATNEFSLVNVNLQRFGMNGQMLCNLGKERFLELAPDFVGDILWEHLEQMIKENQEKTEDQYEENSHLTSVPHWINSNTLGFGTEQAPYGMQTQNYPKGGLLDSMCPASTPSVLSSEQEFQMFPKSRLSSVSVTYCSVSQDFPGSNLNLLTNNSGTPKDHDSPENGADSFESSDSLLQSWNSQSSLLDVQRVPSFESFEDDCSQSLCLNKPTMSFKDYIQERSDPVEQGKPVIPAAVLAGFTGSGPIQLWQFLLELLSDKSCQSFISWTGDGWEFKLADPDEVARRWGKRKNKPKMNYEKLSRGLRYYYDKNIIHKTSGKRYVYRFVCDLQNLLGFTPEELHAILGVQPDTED
The essentials:
as §1

Another test addresses T4, SPDEF (Homo sapiens, UniProt O95238 1-335).
T4 sequence: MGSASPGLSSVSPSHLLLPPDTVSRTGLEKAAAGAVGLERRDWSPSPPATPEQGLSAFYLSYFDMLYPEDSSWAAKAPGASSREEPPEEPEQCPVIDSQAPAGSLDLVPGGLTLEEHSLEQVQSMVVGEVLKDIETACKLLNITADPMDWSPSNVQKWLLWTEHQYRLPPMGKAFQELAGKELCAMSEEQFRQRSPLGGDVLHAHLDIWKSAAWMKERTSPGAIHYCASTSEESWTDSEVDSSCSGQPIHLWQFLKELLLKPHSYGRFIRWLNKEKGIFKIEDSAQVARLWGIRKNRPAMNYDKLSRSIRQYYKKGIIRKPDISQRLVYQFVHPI
The essentials:
as §1

For a further test, the target named is T5, ETV7 (Homo sapiens, UniProt Q9Y603 1-341).
T5 sequence: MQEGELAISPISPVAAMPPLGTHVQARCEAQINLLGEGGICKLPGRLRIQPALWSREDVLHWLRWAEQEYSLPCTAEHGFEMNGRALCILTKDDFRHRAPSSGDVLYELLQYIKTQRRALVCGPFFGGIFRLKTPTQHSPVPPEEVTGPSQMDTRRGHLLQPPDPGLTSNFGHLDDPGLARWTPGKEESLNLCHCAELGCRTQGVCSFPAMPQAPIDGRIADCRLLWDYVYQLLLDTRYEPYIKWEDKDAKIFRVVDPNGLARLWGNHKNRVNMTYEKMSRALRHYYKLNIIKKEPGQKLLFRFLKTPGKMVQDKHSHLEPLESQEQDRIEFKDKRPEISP
The method in brief:
as §1

The next test deals with T6, ELF5 (Homo sapiens, UniProt Q9UKW6-2 1-255).
T6 sequence: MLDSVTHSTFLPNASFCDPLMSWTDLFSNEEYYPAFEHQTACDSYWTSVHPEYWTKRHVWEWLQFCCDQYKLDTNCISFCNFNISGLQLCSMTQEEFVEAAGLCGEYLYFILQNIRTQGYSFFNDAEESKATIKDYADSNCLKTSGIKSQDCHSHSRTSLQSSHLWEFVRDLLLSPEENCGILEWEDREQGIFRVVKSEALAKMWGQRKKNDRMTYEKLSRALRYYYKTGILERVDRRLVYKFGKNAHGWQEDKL
The method in brief: as §1

The target in another test is T7, ETV3 (Homo sapiens, UniProt P41162-2 1-143).
T7 sequence: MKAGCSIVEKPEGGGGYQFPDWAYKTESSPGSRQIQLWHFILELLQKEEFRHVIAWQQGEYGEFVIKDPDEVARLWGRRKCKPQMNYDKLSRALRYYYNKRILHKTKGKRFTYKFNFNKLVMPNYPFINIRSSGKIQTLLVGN
The essentials: as §1

The target of the next test is ETV6 (Homo sapiens, UniProt P41212 1-452). The essentials:
as §1

ETV6, sequence (P41212 whole entry): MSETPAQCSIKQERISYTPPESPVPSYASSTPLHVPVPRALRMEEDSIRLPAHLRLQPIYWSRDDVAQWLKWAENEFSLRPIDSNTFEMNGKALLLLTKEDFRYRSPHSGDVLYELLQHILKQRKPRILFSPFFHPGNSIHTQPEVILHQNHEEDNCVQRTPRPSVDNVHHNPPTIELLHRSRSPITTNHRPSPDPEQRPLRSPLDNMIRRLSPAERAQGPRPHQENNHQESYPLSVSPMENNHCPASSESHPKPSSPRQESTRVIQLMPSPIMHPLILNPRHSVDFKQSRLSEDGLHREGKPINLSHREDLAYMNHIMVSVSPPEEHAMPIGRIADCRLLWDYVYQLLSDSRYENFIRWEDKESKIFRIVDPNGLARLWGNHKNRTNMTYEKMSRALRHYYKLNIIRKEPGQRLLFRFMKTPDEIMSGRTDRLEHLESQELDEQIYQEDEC

As for TGGTGT, the binding signal with ERF was 1.19 fold enrichment (6-mer frequency, TF over GST control); with ETV3L, 1.25 fold enrichment (6-mer frequency, TF over GST control); with ETS2, 1.32 fold enrichment (6-mer frequency, TF over GST control); with SPDEF, 1.23 fold enrichment (6-mer frequency, TF over GST control); with ETV7 it was 1.08 fold enrichment (6-mer frequency, TF over GST control); with ELF5, 1.14 fold enrichment (6-mer frequency, TF over GST control). Further, the binding signal with ETV3 was 1.25 fold enrichment (6-mer frequency, TF over GST control); with ETV6, 1.31 fold enrichment (6-mer frequency, TF over GST control).

Take TATTTC: the binding signal in the test with ERF is 1.86 fold enrichment (6-mer frequency, TF over GST control); in the test with ETV3L, 2.06 fold enrichment (6-mer frequency, TF over GST control); with ETS2, 2.23 fold enrichment (6-mer frequency, TF over GST control); in the test with SPDEF it was 2 fold enrichment (6-mer frequency, TF over GST control); with ETV7, 2.2 fold enrichment (6-mer frequency, TF over GST control); with ELF5, 2.66 fold enrichment (6-mer frequency, TF over GST control). Moreover, the binding signal was 2.23 fold enrichment (6-mer frequency, TF over GST control) with ETV3 and 2.54 fold enrichment (6-mer frequency, TF over GST control) with ETV6.

In the case of TTCACA, the binding signal with ERF is 1.26 fold enrichment (6-mer frequency, TF over GST control); with ETV3L, 1.21 fold enrichment (6-mer frequency, TF over GST control); in the test with ETS2, 1.23 fold enrichment (6-mer frequency, TF over GST control); in the test with SPDEF it was 1.25 fold enrichment (6-mer frequency, TF over GST control); in the test with ETV7, 1.29 fold enrichment (6-mer frequency, TF over GST control); with ELF5, 1.12 fold enrichment (6-mer frequency, TF over GST control). In addition, the binding signal in the test with ETV3 was 1.13 fold enrichment (6-mer frequency, TF over GST control); with ETV6 it was 1.13 fold enrichment (6-mer frequency, TF over GST control).

For TCAAAT, the binding signal with ERF is 1.01 fold enrichment (6-mer frequency, TF over GST control); in the test with ETV3L, 1.13 fold enrichment (6-mer frequency, TF over GST control); with ETS2, 1.09 fold enrichment (6-mer frequency, TF over GST control); with SPDEF, 1.11 fold enrichment (6-mer frequency, TF over GST control); in the test with ETV7 it was 1.14 fold enrichment (6-mer frequency, TF over GST control); with ELF5, 1.07 fold enrichment (6-mer frequency, TF over GST control). Further, the binding signal with ETV3 was 1.07 fold enrichment (6-mer frequency, TF over GST control); with ETV6, 1.07 fold enrichment (6-mer frequency, TF over GST control).

In the case of TACACA, the binding signal in the test with ERF was 1.24 fold enrichment (6-mer frequency, TF over GST control); with ETV3L, 1.15 fold enrichment (6-mer frequency, TF over GST control); with ETS2, 1.16 fold enrichment (6-mer frequency, TF over GST control); with SPDEF, 1.27 fold enrichment (6-mer frequency, TF over GST control); with ETV7, 1.19 fold enrichment (6-mer frequency, TF over GST control); with ELF5, 1.13 fold enrichment (6-mer frequency, TF over GST control). For the same sequence, the binding signal in the test with ETV3 was 1.13 fold enrichment (6-mer frequency, TF over GST control); in the test with ETV6, 1.21 fold enrichment (6-mer frequency, TF over GST control).

As for CTAAAG, the binding signal with ERF is 1.44 fold enrichment (6-mer frequency, TF over GST control); in the test with ETV3L, 1.33 fold enrichment (6-mer frequency, TF over GST control); with ETS2, 1.32 fold enrichment (6-mer frequency, TF over GST control); with SPDEF, 1.26 fold enrichment (6-mer frequency, TF over GST control); with ETV7 it was 1.35 fold enrichment (6-mer frequency, TF over GST control); in the test with ELF5, 1.33 fold enrichment (6-mer frequency, TF over GST control). In addition, the binding signal with ETV3 is 1.36 fold enrichment (6-mer frequency, TF over GST control); in the test with ETV6, 1.23 fold enrichment (6-mer frequency, TF over GST control).

For the sequence TCCTGG, the binding signal was 1.43 fold enrichment (6-mer frequency, TF over GST control) in the test with ERF; 1.83 fold enrichment (6-mer frequency, TF over GST control) with ETV3L; 1.82 fold enrichment (6-mer frequency, TF over GST control) in the test with ETS2; 2.13 fold enrichment (6-mer frequency, TF over GST control) with SPDEF; 1.56 fold enrichment (6-mer frequency, TF over GST control) in the test with ETV7; 2.35 fold enrichment (6-mer frequency, TF over GST control) with ELF5. Also, the binding signal was 1.74 fold enrichment (6-mer frequency, TF over GST control) with ETV3 and 1.77 fold enrichment (6-mer frequency, TF over GST control) in the test with ETV6.

The values above are taken from article PMC7862700, “An all-to-all approach to the identification of sequence-specific readers for epigenetic DNA modifications on cytosine”.
